The results in this text go back to publication PMC7862700, “An all-to-all approach to the identification of sequence-specific readers for epigenetic DNA modifications on cytosine”.

What all share (assay): DAPPL (digital affinity profiling via proximity ligation, sequencing); 10 mM Tris-HCl pH 7.5, 50 mM NaCl, 1 mM DTT, 4% glycerol, room temperature, 30 min; GST-TFs on glutathione beads, 16-mer random dsDNA library, 0.1% formaldehyde crosslink after washing; high values mean tight binding
The target in one assay is T1, FEV (Homo sapiens, UniProt Q99581 1-238).
T1 sequence: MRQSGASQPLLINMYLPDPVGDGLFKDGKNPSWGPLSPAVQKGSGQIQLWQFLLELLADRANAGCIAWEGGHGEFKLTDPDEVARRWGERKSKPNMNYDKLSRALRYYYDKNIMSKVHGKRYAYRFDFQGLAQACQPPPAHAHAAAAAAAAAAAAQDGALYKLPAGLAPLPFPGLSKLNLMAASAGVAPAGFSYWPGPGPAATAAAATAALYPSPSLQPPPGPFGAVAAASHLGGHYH
Conditions: protein: recombinant; tags: N-terminal GST; dsDNA, one strand shown. The essentials:
(§1)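 A tag-only sample was pooled with DNA-barcoded human transcription factors that had been expressed in yeast as GST fusions and captured on glutathione beads. The pools were incubated for 30 min at room temperature with 200 nmole of a random double-stranded 16-mer DNA library in Tris/NaCl/DTT/glycerol buffer, then washed, crosslinked with 0.1% formaldehyde, proximity-ligated (BsaI/T4 ligase, 1 h, 37 °C), PCR-amplified and sequenced on an Illumina NextSeq500. Binding signal is each hexamer's read frequency for a factor divided by its frequency for the tag-only sample.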

For the next assay, the target named is ETV5 (Homo sapiens, UniProt P41161 1-510). Conditions: protein: recombinant; tags: N-terminal GST; dsDNA, one strand shown. The method in brief:
as §1

The target of another assay is HSF1 (Homo sapiens, UniProt Q00613 1-529). Conditions: protein: recombinant; tags: N-terminal GST; chain copies: 3; dsDNA, one strand shown. The method in brief: as §1
Sequence of HSF1 (Q00613 whole entry): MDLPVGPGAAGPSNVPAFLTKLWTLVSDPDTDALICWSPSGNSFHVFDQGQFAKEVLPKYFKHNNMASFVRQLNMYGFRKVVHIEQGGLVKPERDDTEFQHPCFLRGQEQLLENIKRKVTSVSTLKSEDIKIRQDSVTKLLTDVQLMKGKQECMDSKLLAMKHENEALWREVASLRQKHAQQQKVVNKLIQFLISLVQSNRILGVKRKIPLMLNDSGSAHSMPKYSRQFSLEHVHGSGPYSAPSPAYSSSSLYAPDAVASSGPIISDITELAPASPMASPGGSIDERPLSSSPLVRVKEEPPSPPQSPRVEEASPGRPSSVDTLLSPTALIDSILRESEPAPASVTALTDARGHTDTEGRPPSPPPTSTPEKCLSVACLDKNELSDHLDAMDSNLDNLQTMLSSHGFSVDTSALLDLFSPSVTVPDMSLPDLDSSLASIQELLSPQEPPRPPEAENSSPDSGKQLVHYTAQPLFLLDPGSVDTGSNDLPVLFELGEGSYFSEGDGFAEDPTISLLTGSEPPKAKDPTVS
A further assay has as its target T2, SPIC (Homo sapiens, UniProt Q8N5J4 1-248).
T2 sequence: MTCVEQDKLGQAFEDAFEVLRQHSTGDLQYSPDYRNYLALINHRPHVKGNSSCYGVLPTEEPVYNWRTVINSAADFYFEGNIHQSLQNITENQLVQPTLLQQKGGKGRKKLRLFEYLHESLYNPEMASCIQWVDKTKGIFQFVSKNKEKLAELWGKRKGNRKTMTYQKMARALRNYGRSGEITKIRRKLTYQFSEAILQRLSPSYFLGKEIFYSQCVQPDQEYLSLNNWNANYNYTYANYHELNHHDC
Conditions: protein: recombinant; tags: N-terminal GST; dsDNA, one strand shown. The method in brief:
as §1

The next assay deals with ELF4 (Homo sapiens, UniProt Q99607 1-663). Conditions: protein: recombinant; tags: N-terminal GST; dsDNA, one strand shown. The essentials: as §1
Sequence of ELF4 (Q99607 whole entry): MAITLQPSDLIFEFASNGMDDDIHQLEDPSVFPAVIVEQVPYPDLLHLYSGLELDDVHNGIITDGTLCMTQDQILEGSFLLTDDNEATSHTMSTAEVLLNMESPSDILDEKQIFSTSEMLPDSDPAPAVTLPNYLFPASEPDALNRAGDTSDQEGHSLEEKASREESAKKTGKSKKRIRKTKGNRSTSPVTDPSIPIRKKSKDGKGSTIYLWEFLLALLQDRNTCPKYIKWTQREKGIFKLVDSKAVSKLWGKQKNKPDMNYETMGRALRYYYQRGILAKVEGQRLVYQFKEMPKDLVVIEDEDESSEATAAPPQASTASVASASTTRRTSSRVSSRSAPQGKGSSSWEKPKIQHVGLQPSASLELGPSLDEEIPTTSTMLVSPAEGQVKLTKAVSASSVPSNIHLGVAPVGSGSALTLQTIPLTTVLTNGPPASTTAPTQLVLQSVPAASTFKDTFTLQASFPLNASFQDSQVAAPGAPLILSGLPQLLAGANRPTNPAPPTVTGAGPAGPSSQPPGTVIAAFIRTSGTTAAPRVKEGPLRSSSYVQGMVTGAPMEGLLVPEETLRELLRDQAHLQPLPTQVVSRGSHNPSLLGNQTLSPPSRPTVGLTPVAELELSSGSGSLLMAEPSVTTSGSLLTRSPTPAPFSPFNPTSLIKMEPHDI
The next assay has as its target T3, ELK4 (Homo sapiens, UniProt P28324-2 1-405).
T3 sequence: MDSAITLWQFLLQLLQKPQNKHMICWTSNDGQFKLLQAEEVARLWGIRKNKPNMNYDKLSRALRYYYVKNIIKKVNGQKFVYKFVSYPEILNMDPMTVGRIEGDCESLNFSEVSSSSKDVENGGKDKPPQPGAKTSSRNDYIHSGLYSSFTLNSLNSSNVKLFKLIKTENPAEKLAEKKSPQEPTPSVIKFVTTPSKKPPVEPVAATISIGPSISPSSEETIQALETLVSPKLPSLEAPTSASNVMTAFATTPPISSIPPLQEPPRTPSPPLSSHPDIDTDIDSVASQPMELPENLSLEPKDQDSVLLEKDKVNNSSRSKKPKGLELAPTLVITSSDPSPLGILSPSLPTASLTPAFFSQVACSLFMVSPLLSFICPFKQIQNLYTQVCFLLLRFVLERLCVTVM
Conditions: protein: recombinant; tags: N-terminal GST; dsDNA, one strand shown. The method in brief:
as §1

For the next assay, the target named is T4, ETV2 (Homo sapiens, UniProt O00321 1-342).
T4 sequence: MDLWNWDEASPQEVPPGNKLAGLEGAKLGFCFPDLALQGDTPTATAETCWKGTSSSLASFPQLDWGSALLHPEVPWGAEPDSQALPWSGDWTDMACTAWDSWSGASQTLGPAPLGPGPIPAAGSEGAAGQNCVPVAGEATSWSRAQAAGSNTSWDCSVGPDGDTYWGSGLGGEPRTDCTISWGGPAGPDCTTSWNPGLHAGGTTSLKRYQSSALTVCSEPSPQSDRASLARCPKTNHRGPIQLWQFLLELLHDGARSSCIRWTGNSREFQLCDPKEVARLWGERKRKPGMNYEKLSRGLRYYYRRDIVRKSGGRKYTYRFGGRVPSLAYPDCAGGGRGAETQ
Conditions: protein: recombinant; tags: N-terminal GST; dsDNA, one strand shown. The essentials:
as §1

For another assay, the target named is T5, ELF3 (Homo sapiens, UniProt P78545 1-371).
T5 sequence: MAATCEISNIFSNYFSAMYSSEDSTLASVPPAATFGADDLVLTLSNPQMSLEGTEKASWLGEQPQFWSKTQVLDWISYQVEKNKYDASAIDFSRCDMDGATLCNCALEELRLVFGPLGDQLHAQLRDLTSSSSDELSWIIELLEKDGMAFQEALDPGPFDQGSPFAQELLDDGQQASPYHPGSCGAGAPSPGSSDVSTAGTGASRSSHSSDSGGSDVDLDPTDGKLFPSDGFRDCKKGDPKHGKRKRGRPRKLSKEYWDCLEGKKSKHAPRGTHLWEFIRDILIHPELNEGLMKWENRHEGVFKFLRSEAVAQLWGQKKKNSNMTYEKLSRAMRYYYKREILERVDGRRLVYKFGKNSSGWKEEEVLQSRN
Conditions: protein: recombinant; tags: N-terminal GST; dsDNA, one strand shown. The essentials: as §1

The target of the next assay is CRX (Homo sapiens, UniProt O43186 1-299). Conditions: protein: recombinant; tags: N-terminal GST; dsDNA, one strand shown. The method in brief: as §1
Sequence of CRX (O43186 whole entry): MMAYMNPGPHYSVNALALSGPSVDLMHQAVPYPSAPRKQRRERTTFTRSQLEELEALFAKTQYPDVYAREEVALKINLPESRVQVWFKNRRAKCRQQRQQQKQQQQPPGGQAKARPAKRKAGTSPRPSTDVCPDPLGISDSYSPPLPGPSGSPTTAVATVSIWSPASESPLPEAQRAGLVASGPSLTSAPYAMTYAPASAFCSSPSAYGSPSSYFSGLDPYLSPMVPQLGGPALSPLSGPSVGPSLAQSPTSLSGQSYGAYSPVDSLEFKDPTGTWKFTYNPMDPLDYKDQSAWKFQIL
The target of a further assay is ETV1 (Homo sapiens, UniProt P50549 1-477). Conditions: protein: recombinant; tags: N-terminal GST; dsDNA, one strand shown. The essentials:
as §1

Another assay has as its target T6, ERF (Homo sapiens, UniProt P50548 1-548).
T6 sequence: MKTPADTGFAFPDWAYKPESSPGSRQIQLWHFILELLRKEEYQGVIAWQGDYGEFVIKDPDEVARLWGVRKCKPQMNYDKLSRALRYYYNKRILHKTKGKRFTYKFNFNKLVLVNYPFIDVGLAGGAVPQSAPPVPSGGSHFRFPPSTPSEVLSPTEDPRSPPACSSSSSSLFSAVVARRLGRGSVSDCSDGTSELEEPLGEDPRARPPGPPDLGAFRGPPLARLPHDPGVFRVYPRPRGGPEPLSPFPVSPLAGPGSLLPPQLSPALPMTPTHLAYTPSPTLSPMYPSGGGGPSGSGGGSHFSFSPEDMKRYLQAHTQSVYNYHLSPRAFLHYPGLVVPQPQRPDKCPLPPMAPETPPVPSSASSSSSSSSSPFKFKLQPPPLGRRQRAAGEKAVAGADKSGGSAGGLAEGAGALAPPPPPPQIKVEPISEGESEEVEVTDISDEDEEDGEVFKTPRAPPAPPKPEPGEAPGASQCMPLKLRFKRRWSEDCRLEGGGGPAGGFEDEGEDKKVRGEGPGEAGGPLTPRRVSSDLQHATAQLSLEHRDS
Conditions: protein: recombinant; tags: N-terminal GST; dsDNA, one strand shown. The method in brief: as §1

The next assay deals with T7, ETV3L (Homo sapiens, UniProt Q6ZN32 1-361).
T7 sequence: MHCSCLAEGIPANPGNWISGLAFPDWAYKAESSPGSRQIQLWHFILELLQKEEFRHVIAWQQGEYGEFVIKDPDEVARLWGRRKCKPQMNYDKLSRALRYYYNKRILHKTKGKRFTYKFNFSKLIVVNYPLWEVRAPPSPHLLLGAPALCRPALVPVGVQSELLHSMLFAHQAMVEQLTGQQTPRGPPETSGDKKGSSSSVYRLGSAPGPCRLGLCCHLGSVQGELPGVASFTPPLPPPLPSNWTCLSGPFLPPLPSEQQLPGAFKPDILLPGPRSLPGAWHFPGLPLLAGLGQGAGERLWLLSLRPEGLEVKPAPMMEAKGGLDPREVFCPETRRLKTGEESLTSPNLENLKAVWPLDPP
Conditions: protein: recombinant; tags: N-terminal GST; dsDNA, one strand shown. The method in brief:
as §1

The target of another assay is T8, ETS2 (Homo sapiens, UniProt P15036 1-469).
T8 sequence: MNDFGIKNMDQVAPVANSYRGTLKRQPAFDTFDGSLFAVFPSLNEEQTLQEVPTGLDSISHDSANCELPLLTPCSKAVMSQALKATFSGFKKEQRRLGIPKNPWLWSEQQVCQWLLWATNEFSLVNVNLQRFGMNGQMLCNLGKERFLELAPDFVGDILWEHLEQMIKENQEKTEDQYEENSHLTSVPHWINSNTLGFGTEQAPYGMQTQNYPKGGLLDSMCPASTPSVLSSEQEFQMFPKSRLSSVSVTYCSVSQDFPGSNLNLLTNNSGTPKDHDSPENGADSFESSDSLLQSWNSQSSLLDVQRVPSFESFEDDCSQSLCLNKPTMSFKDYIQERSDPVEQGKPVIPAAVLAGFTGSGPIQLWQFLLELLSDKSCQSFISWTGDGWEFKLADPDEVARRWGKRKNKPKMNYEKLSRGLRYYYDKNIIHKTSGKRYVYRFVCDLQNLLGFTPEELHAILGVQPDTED
Conditions: protein: recombinant; tags: N-terminal GST; dsDNA, one strand shown. The essentials: as §1

Another assay addresses T9, SPDEF (Homo sapiens, UniProt O95238 1-335).
T9 sequence: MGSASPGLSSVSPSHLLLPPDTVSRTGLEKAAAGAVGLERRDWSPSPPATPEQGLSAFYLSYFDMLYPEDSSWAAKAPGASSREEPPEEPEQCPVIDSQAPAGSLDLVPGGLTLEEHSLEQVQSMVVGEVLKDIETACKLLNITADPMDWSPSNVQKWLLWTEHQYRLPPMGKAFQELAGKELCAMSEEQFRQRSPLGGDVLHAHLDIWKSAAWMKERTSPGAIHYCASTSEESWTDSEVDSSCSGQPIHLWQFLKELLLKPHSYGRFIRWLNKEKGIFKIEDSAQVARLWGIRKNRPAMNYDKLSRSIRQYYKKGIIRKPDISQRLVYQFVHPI
Conditions: protein: recombinant; tags: N-terminal GST; dsDNA, one strand shown. The essentials: as §1

The target of another assay is T10, ETV7 (Homo sapiens, UniProt Q9Y603 1-341).
T10 sequence: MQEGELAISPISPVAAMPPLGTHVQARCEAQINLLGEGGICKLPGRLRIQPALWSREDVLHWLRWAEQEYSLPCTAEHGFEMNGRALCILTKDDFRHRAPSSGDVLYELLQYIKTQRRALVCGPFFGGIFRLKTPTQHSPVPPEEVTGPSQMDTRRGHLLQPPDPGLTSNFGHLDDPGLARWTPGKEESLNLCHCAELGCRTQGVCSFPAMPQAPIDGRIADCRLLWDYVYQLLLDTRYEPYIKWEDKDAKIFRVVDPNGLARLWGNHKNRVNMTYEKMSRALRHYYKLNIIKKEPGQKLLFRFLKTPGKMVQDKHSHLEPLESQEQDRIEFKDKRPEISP
Conditions: protein: recombinant; tags: N-terminal GST; dsDNA, one strand shown. The method in brief: as §1

In the next assay the target is T11, ELF5 (Homo sapiens, UniProt Q9UKW6-2 1-255).
T11 sequence: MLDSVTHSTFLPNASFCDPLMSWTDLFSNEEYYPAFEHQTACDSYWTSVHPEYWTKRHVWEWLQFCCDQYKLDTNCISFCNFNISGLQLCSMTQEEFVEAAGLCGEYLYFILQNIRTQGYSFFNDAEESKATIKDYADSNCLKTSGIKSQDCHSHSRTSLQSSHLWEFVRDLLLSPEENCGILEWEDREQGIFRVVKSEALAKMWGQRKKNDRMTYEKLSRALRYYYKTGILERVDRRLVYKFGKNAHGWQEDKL
Conditions: protein: recombinant; tags: N-terminal GST; dsDNA, one strand shown. The essentials:
as §1

A further assay concerns the target T12, ETV3 (Homo sapiens, UniProt P41162-2 1-143).
T12 sequence: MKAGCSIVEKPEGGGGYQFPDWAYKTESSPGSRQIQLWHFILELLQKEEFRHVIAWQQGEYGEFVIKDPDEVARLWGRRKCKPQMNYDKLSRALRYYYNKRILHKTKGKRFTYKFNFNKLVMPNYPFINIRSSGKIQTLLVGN
Conditions: protein: recombinant; tags: N-terminal GST; dsDNA, one strand shown. The method in brief:
as §1

In the next assay the target is ETV6 (Homo sapiens, UniProt P41212 1-452). Conditions: protein: recombinant; tags: N-terminal GST; dsDNA, one strand shown. The method in brief: as §1
Sequence of ETV6 (P41212 whole entry): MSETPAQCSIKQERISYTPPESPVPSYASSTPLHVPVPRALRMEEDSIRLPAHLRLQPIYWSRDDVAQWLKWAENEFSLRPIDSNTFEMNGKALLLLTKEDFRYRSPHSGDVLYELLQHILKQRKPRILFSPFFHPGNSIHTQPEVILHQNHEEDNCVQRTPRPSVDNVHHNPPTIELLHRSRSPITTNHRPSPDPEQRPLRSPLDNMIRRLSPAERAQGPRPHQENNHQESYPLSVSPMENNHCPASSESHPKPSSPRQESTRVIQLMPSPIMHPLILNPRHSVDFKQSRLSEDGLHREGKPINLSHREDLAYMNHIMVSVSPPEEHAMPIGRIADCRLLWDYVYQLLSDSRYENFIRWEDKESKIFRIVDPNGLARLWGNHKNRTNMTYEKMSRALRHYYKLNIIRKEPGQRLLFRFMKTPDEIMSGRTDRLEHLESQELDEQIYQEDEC

Sequence of ETV1 (P50549 whole entry): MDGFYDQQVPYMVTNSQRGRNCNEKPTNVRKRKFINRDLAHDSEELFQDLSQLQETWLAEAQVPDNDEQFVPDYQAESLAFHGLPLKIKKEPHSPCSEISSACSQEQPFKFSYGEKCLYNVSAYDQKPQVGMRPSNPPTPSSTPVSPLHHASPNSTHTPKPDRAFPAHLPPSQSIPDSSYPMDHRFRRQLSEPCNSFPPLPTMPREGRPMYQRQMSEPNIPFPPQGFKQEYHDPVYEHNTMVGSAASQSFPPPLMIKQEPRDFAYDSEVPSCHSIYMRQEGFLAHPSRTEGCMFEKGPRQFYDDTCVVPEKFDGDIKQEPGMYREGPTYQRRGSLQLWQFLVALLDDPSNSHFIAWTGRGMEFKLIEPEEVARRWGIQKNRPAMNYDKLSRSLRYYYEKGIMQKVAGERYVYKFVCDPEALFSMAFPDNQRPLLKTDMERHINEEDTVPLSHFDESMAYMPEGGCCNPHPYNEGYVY
Sequence of ETV5 (P41161 whole entry): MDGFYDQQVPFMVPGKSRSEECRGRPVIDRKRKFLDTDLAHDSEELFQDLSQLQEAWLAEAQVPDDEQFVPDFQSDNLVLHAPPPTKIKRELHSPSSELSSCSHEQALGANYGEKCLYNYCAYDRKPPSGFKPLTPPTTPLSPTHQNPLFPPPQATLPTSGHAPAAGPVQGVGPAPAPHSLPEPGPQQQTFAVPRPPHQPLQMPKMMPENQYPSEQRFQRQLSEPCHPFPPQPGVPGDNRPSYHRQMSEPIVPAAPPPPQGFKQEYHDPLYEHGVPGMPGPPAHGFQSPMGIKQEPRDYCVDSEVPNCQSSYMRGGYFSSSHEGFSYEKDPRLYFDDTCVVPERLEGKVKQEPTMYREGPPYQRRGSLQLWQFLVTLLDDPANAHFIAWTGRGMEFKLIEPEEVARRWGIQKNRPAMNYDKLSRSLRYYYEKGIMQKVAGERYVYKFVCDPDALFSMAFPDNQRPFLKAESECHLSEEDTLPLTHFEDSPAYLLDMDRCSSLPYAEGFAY

For TGATGG, the binding signal with FEV is 1.16 fold enrichment (6-mer frequency, TF over GST control); with ETV5, 1.34 fold enrichment (6-mer frequency, TF over GST control); with HSF1, 1.26 fold enrichment (6-mer frequency, TF over GST control); with SPIC it was 1.51 fold enrichment (6-mer frequency, TF over GST control); in the assay with ELF4, 1.29 fold enrichment (6-mer frequency, TF over GST control); with ELK4 it was 1.33 fold enrichment (6-mer frequency, TF over GST control). In addition, the binding signal with ETV2 was 1.29 fold enrichment (6-mer frequency, TF over GST control); in the assay with ELF3, 1.32 fold enrichment (6-mer frequency, TF over GST control); with CRX it was 1.1 fold enrichment (6-mer frequency, TF over GST control); with ETV1 it was 1.32 fold enrichment (6-mer frequency, TF over GST control); with ERF, 1.27 fold enrichment (6-mer frequency, TF over GST control); with ETV3L, 1.16 fold enrichment (6-mer frequency, TF over GST control). The binding signal is 1.22 fold enrichment (6-mer frequency, TF over GST control) in the assay with ETS2; 1.09 fold enrichment (6-mer frequency, TF over GST control) with SPDEF; 1.24 fold enrichment (6-mer frequency, TF over GST control) with ETV7; 1.26 fold enrichment (6-mer frequency, TF over GST control) with ELF5; 1.2 fold enrichment (6-mer frequency, TF over GST control) with ETV3; 1.21 fold enrichment (6-mer frequency, TF over GST control) with ETV6.
